According to PubChem BioAssay:
Unmarked numbers belong to inactive results. Active and inactive are the calls of the source. Unless noted, no stated cut-off is given here; in the data, active means inhibition above about 30%; inactive means the rest.

Key:
[1] = target: Nuclear receptor coactivator 3 (Homo sapiens) (UniProt Q9Y6Q9); test: NCOA3 GAL4-fusion reporter inhibition – cell-based, luminescence, quadruplicate, confirmation (AID 588792;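 active means mean inhibition over 43.08%, the solvent-only control mean plus 3 SD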;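 further: 0% = DMSO treated cells and 100% = gossypol at 36 µM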); conditions: HEK293 GAL4-SRC3 luciferase reporter, at 3.6 µM, hits give high values
[2] = system: transactivating tegument protein VP16 (Human herpesvirus 1), Gal4-VP16 luciferase reporter; test: repression of VP16-driven luciferase reporter – cell-based, luminescence, high throughput, counter-screen for SRC3 inhibitor project (AID 588794); conditions: mammalian cells, at 3.6 µM, hits give high values

Nuclear receptor coactivator 3 (Homo sapiens), sequence (Q9Y6Q9 whole entry, looked up, the tested form may be a part): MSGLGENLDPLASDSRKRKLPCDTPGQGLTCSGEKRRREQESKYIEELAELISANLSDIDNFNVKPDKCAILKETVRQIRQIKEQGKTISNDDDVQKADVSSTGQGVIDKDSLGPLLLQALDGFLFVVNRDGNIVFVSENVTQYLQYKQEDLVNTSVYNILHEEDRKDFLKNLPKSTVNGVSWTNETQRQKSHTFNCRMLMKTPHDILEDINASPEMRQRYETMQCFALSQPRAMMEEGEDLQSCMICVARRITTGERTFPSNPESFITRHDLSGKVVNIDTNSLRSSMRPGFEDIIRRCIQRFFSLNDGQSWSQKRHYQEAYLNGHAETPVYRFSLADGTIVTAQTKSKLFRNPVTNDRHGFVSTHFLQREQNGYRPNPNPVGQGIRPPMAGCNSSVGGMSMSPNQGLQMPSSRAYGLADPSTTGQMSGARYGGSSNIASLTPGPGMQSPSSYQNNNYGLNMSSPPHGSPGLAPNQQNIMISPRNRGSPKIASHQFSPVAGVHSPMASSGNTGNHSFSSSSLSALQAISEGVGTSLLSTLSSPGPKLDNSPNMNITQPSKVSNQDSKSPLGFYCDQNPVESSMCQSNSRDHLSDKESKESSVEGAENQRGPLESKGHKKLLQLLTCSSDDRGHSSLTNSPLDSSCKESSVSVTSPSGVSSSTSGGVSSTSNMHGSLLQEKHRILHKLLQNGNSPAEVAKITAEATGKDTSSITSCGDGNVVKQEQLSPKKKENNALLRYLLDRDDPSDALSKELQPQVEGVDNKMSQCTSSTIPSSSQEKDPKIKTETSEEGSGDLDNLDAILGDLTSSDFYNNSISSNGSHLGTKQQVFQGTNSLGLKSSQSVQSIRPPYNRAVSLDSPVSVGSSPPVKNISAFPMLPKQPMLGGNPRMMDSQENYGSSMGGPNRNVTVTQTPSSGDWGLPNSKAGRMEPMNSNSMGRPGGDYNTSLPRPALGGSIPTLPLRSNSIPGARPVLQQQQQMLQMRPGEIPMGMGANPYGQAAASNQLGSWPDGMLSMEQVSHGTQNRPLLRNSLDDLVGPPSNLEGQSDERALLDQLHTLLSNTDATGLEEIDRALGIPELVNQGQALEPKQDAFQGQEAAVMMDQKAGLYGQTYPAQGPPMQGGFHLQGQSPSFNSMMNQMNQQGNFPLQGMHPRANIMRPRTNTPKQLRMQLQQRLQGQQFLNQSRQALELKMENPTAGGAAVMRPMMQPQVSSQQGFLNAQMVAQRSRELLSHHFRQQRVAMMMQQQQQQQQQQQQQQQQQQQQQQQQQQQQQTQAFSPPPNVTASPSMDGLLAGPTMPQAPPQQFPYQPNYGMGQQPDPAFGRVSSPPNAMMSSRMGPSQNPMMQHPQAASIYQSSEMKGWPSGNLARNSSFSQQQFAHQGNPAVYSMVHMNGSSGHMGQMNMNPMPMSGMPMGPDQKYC

SMILES	inhibition [1]	inhibition [2]
O=C(Nc1ccccc1Cc1ccccc1)c1ccccc1NS(=O)(=O)c1ccc(Cl)s1	4.01%	24.9%
COc1cccc(/C=N/Nc2cc(-n3nc(C)cc3-c3ccccc3)ncn2)c1O	28.9%	-9.27%
CC1CCCCC1NC(=O)Cn1cnc2ccccc2c1=O (centres undefined)	10.5%	-4.34%
CCCCNS(=O)(=O)c1ccc(S(=O)(=O)NCc2ccncc2)cc1	16.5%	25.1%
COc1ccc(CNC(=O)c2ccc(Cl)c(S(=O)(=O)N3CCOCC3)c2)cc1OC	12.8%	27.5%
O=C(Nc1ccc(S(=O)(=O)Nc2ccc(F)cc2)cc1)c1ccc(CN2CCOCC2)cc1	7.38%	38.6% (active)
COc1ccc(-c2csc(NC(=O)c3ccc(S(=O)(=O)N4CCc5ccccc5C4)cc3)n2)cc1	25.1%	24.1%
O=C(c1ccc(S(=O)(=O)Nc2cccc(C(F)(F)F)c2)cc1)N1CCC1	-2.7%	-5.66%
O=C(CN1C(=O)c2ccccc2S1(=O)=O)c1ccc(F)cc1	-13.1%	17.6%
COc1cccc(CNC(=O)c2cc3c(c(-c4cccc(-c5cccc(C#N)c5)c4)n2)[C@H](CCO)N(S(=O)C(C)(C)C)C3)c1 (some centres undefined)	-23%	0.36%
COc1ccc2c(c1)N(C)/C(=C/c1cccc[n+]1C)S2	-6.44%	37.5% (active)
C/C(=N\NC(=O)C1COc2ccccc2O1)c1ccccn1 (centres undefined)	-12.8%	19.6%
O=C(O)c1cc(NS(=O)(=O)c2ccc(N3CCOCC3)c([N+](=O)[O-])c2)cc(C(=O)O)c1	1.8%	-5.01%
CC(C)(C)c1csc(Sc2ccc([N+](=O)[O-])cn2)n1	13.1%	-8.39%
Cc1noc(C)c1COC(=O)c1cc(F)c(F)cc1Cl	2.84%	1.74%
COc1ccc(C(C)=O)cc1CSc1nnc(Nc2ccccc2)s1	9.88%	19.3%

SMILES	inhibition [1]	inhibition [2]
COC(=O)c1ccc2c(c1)C(C)(C)C(/C=C/c1ccc(O)cc1)=[N+]2C	66.6% (active)	52.8% (active)
Cc1ccccc1NC1=NCC(c2ccc([N+](=O)[O-])cc2)S1 (centres undefined)	18%	-2.52%
COc1ccc(CCNc2ncnc3sccc23)cc1OC	12%	42.6% (active)
O=S(=O)(NC1=NCCC1)c1cccc(NS(=O)(=O)c2ccc(OC(F)(F)F)cc2)c1	-6.28%	-8.52%
COc1ccccc1NS(=O)(=O)c1cc(NC(=O)c2ccc(Cl)nc2)ccc1Cl	9.43%	30.7% (active)
CN(C)CCCOc1ccc2c(c1)Sc1ccccc1CC2=O	-10.4%	-4.19%
O=C(NCc1cccs1)C1CCCN(C(=O)Nc2ccc(F)cc2)C1 (centres undefined)	-1.07%	5.59%
Cc1nc(Nc2ccc3c(c2)OCCO3)c2nnn(Cc3ccccc3Cl)c2n1	22.1%	-3.54%
Cn1nc(C(F)(F)F)c(-c2ccc(Br)cc2)c1NC(=O)c1ccco1	7.4%	-1.15%
Cc1cccc(N2CCN(C(=O)C3CCN(c4ncnc5c4nc4n5CCCCC4)CC3)CC2)c1C	-4.11%	11.5%
CCOC(=O)c1c(C)[nH]c(C)c1C(=O)COC(=O)/C=C/c1cccc(Cl)c1	-3.47%	-1.23%
O=c1c2ccccc2cnn1CCOc1ccccc1	-15.3%	-21.5%
CCN1CCN(c2cc(C)c3cc(NC(=S)N4CCCC(C)C4)ccc3n2)CC1 (centres undefined)	45.3% (active)	31.4% (active)
COc1ccc(/C=C(\C#N)C(=O)OCC(=O)N(C)C2CCS(=O)(=O)C2)cc1 (centres undefined)	-1.8%	-11%
COc1ccc(Cl)cc1C(=O)Nn1c(-c2cccs2)nc2ccccc2c1=O	25.5%	22.1%
CN(C)S(=O)(=O)c1cccc(-c2nn(-c3ccccc3)cc2/C=C(\C#N)c2nc3ccccc3[nH]2)c1	1.73%	-4.19%
